# From PubChem BioAssay
# Compounds with a hit are over-represented: about 12% of the library has one in this group of screens.
# JMJD2A Tudor inh: inhibitors of human JMJD2A Tudor domain. Potency, µM (top dose mostly 114 µM), for inactives: at the highest dose activity change, negative = inhibition, most hits filed as inhibitors. AlphaScreen JMJD2A-Tudor / H3K4me3 peptide binding. actives 4.4% (n = 390,000). AID 504339; note: % is set by controls: 0 for no effect and ±100 for the full control effect; nearly all actives have a fitted effect of over 50% in size
# HP1b binding inh: inhibitors of HP1-beta chromodomain binding to methylated histone tails; P83916; AlphaScreen HP1-beta / biotin-H3K9me3 peptide binding; Potency, µM (highest dose often 114 µM), without a hit: at the top dose activity change, negative = inhibition, hits mostly inhibitors; actives 0.56% (n = 390,000); AID 540317; note: nearly all actives have a fitted effect of over 70% in size
#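 HP1-beta protein (50 nM final) preincubated 30 min at room temperature with biotinylated H3(1-18)K9me3 peptide (50 nM) in PBS pH 7.4, 0.01% Tween-20, then compound added for 30 min. AlphaScreen streptavidin donor/nickel chelate acceptor beads (10 ug/mL final), 30 min dark, luminescence read.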
# BAZ2B block: inhibitors of human BAZ2B bromodomain | Q9UIF8 | AlphaScreen BAZ2B-H3K14Ac peptide displacement | Potency, µM (doses to about 114 µM), inactives show at the highest dose activity change, negative = inhibition, usual class: inhibitors | actives 4.4% (n = 360,000) | AID 504333; note: % is set by controls: 0 for no effect and ±100 for the full control effect; nearly all actives have a fitted effect of over 60% in size
#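 AlphaScreen luminescence quantifies BAZ2B engagement of H3K14Ac peptide; the protein and biotinylated peptide are both at 50 nM final, buffer PBS pH 7.4 with 0.01% Tween-20, all steps at room temperature.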
# G9a inh: G9a (human) methyltransferase inhibition | Q96KQ7 | G9a H3K9 monomethylation, AlphaScreen, 2 h | Potency, µM (doses to about 102 µM), for inactives: at the highest dose activity, negative = inhibition, usual class: inhibitors | actives 8.8% (n = 350,000); note: % is set by controls: 0 for no effect and ±100 for the full control effect; nearly all actives have a fitted effect of over 75% in size
#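 Compounds were preincubated with 20 nM G9a for 15 min, after which biotinylated H3K9 peptide (500 nM) and SAM (20 uM) started a 2 h room-temperature reaction. Monomethylated product was quantified by antibody-based AlphaScreen chemiluminescence.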
# PLK1 PBD inh: inhibitors of human PLK1 polo-box domain binding; P53350; actives 2.8% (n = 360,000); Potency, µM, without a hit: max response, negative = inhibition, hits mostly inhibitors; AID 720504; Plk1 PBD binding of FITC phosphopeptide, fluorescence polarization; note: series mostly up to about 57 µM; % is set by controls: 0 for no effect and ±100 for the full control effect; nearly all actives have a fitted effect of over 65% in size
# Target sequence (P53350 whole entry, looked up, the tested form may be a part): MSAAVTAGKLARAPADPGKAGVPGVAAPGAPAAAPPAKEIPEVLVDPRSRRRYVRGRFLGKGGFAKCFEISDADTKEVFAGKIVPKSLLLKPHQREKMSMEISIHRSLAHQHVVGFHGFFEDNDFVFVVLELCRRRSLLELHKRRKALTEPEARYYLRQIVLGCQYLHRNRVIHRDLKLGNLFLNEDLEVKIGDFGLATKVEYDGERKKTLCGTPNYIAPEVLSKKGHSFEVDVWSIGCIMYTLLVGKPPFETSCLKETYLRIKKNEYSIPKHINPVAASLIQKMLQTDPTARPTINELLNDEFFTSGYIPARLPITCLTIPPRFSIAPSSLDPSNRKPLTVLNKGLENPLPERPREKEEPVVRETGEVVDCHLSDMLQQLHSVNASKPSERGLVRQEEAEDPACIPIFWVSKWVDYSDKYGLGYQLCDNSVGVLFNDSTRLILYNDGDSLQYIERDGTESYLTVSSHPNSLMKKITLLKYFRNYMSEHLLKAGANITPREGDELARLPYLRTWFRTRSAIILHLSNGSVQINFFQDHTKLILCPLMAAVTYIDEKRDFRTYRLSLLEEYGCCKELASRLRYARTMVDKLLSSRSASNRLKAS
# Sfp PPTase inh: blocks B. subtilis Sfp PPTase activity | Q9F4F7 | Biochemical Sfp PPTase activity, qHTS | actives 3.5% (n = 310,000) | AID 1490 | Potency, µM, inactives show largest response in the series, negative = inhibition, usual class: inhibitors;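 note: the enzyme is Sfp with the accession as filed and its product quenches rhodamine fluorescence; 0% = enzyme reaction without inhibitor and -100% = no enzyme wells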
#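 Step 1, compound plus 15 nM Sfp-PPTase, 15 min, room temperature. Step 2, add rhodamine-CoA (5 uM) and BHQ-2-YbbR (12.5 uM). Step 3, read 525/598 nm fluorescence at 0 and 30 min.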
# Numbers without * were called inactive; ? = inconclusive; / = not tested or not shown; [ ] = dose if it differs, or a comment. Calls come from the whole dose curve; as a rule, active = well fitted curve in the direction sought with a large enough effect; inconclusive = small, poorly fitted or top-dose-only effect, or another doubt; inactive = no such curve, though single readings can be large; an effect the other way counts as inactive or inconclusive. Potency is the fitted concentration of half-maximal effect.
SMILES,JMJD2A Tudor inh,HP1b binding inh,BAZ2B block,G9a inh,PLK1 PBD inh,Sfp PPTase inh
COC(=O)N1CCC2(CC1)CCN(C(c1ccccc1)c1ccccc1)CC2,/,/,/,-5%[12.7 µM],/,14%
CN(C)S(=O)(=O)c1cccc(NC(=O)COC(=O)c2cc3ccccc3oc2=O)c1,-11%,25%,18%,79µM*,-23%,16%
c1ccc(-c2nc(NCC3CCCO3)c3oc4ccccc4c3n2)cc1 (configuration not stated),-14%,44%,-9%,45µM*,-3%,-24%
CN1CCN(C(=S)NC(=O)c2ccc(Cl)cc2)CC1,?,?,56µM*,28µM*,27µM*,35µM*
CC1CCCCN1S(=O)(=O)c1ccc(C(=O)N(CCCN(C)C)c2nc3cc4c(cc3s2)OCO4)cc1 (configuration not stated),?,-4%,?,50µM*,-7%,4%
CCc1cccc(NC(=O)c2oc3ccc4c(c3c2C)C(=O)CC(C)(C)O4)c1,3%,31%,-3%,8%[59 µM],/,/
COc1ccc(CCNCC(=O)Nc2ccc(C(=O)N3CCCCC3)cc2)cc1,1.4µM*,?,40µM*,8.9µM*,-4%,?
COc1ccccc1C(=O)NC(=S)Nc1cc(C(=O)O)ccc1C,-3%,-2%,1%,45µM*,?,-28%
CCOC(=O)C1CCCN(C2=NC(=O)/C(=C/c3ccc(OC)cc3OC)S2)C1 (configuration not stated),-36%,-20%,-27%,25µM*,19µM*,45µM*
CN1CCC(CNC(=O)Nc2csc3ccccc23)CC1,-15%,27%,-11%,/,5%,79µM*
CCOC(=O)c1c(-c2ccccc2)csc1NC(=O)C1CCCO1 (configuration not stated),-14%,-26%,1%,?,24µM*,32µM*
O=C(N/N=C/c1ccc(Cl)cc1Cl)c1cccc(N2CCCC2=O)c1,-11%,9%,-8%,-4%,-1%,-42%
NC(=O)[C@@H]1CCCNc2c(I)cc([N+](=O)[O-])cc2C(=O)N[C@@H](CCCN=C(N)N)C(=O)N[C@@H](CCCN=C(N)N)C(=O)N1,/,/,-35%,14µM*,/,-5%
O=C(O)Cn1cc(/C=N/Nc2ccc([N+](=O)[O-])cn2)c2ccccc21,?,?,?,45µM*,-1%,?
Cc1ccc(Nc2ccc(N3CCN(C(=O)c4ccc([N+](=O)[O-])cc4Cl)CC3)nn2)cc1,?,2%,?,-34%[59 µM],/,/
CCCCN1C(=O)C(CC(=O)NCc2ccco2)CC(C(=O)N2CCCCCC2)=C1C (configuration not stated),/,/,/,/,0%,/
O=C1C=C(O)CC(c2ccco2)C1 (configuration not stated),56µM*,-34%,?,?,?,14%
Cn1c(Nc2ccc(Cl)cc2F)nc2cc(-c3ccccc3)sc2c1=O,/,/,/,/,6%,/
C=CCOc1ccccc1CNc1cccc(F)c1,19%,104%,75%,95%[59 µM],3%,5%
O=C(CN1CCCC1)N1CCCC(c2ccc(F)cc2)c2ccc(F)cc21 (configuration not stated),0.89µM*,?,-37%,28µM*,6%,-7%
Cc1cccc(C)c1OCC(=O)NC1CC1,2%,21%,1%,60%,-3%,50µM*
C[C@]1(CC/C(=C/CO)CO)[C@H](CO)CC[C@@]23COC(=O)C2=CCC[C@@H]31,6%,49%,6%,-5%[12.7 µM],-1%,/
Cc1ccc(CN(C(=O)Nc2cccc(Cl)c2)c2ccccn2)cc1,54%,108%,33%,58%[59 µM],/,/
Cn1cccc1Cc1nnc(SCC(=O)Nc2nccs2)n1CCc1ccccc1,?,18%,?,50µM*,-7%,79µM*
C[C@@H]1CC2[C@@H]3CC[C@H]4CC(=O)CC[C@]4(C)C3=CC[C@]2(C)[C@@]1(O)C(=O)CO (some centres not stated),-4%,29%,-24%,56µM*,2%,-7%
CCN(CC(=O)Nc1ccc(NC(C)=O)cc1)C(=O)/C=C/c1ccccc1,-3%,27%,-5%,-2%[59 µM],-6%,/
